This is a sample that favours compounds with a hit; in the whole collection about 0.49% have one here.
Apoferritin bind = qHTS Assay for Identification of Novel General Anesthetics; 0.074% of 350,000 active; apoferritin/1-aminoanthracene competitive binding, fluorescence; Potency, µM (highest dose often 77.5 µM), inactives show at the highest dose activity change, negative = displacement, actives largely listed as inhibitors; AID 485281, 2010; also: potency is read from the fitted curve at half-maximal effect; % is scaled to controls: 0 for no effect and ±100 for the full control effect; nearly all actives have a fitted effect of over 20% in size
Target sequence (P02791 2-175 limits assumed): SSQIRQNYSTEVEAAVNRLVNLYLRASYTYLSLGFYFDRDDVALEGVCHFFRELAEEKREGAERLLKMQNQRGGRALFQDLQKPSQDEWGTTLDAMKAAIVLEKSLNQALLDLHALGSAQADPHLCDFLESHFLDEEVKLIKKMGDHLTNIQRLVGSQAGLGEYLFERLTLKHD
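Steps: apoferritin (10 uM) was premixed with half-saturated 1-AMA in PBS, compounds were pin-transferred, plates stood 10 min at room temperature, fluorescence was read at 380/535 nm, and curves were fitted with a Hill equation.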
LDHA inh = qHTS assay for inhibitors of human lactate dehydrogenase | L-lactate dehydrogenase A chain (Homo sapiens), P00338 | purified LDHA, NADH/diaphorase-resazurin fluorescence; stronger effect = lower value | activity change, % (values are at about 110 or 230 µM) | 0.15% of 480,000 active | AID 1347041, 2019; in the data active = activity change below about -30%; inconclusive = mostly about -25% to -30%;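 also: plate controls were DMSO wells for no effect and wells without enzyme for full effect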
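LDH5 2 nM; NADH 0.06 mM, pyruvate 0.2 mM; 200 mM Tris pH 7.4, EDTA, Tween-20; 5 min RT. Detection: diaphorase 0.133 mg/mL + resazurin 37 µM, fluorescence ex540/em590 at 0 and 20 min; normalized to enzyme-free and DMSO wells.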
Vif-APOBEC3G blk = qHTS for Inhibitors of Vif-A3G Interactions: qHTS; DNA dC->dU-editing enzyme APOBEC-3G (Homo sapiens), Q9HC16; HeLa A3G-eYFP + Vif (tagged APOBEC3G with the HIV-1 protein that degrades it), YFP fluorescence, overnight; Potency, µM (titrated, usually from 46.1 µM), for inactives: top-dose activity, negative = active, most hits filed as inhibitors; 0.076% of 410,000 active; AID 602310, 2012; also: potency is read from the fitted curve at half-maximal effect; % is scaled to controls: 0 for no effect and ±100 for the full control effect; nearly all actives have a fitted effect of over 60% in size
Target sequence (Q9HC16 whole entry, looked up): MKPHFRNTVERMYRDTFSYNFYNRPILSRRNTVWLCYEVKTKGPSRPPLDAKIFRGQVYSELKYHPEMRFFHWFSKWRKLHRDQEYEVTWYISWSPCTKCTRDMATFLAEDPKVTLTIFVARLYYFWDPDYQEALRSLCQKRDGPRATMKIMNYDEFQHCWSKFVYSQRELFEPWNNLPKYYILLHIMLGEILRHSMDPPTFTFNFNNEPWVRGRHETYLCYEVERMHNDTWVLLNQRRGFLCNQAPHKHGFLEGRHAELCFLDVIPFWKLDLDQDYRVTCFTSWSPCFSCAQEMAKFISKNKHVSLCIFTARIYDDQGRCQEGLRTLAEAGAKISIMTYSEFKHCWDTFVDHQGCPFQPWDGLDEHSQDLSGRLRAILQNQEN
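HeLa cells stably expressing Vif and C-terminally eYFP-tagged A3G, seeded overnight at 37 deg C, then exposed to compound by pintool overnight at 37 deg C. Rise in yellow fluorescence (Ex 488/Em 500-530, Acumen) marks blocked Vif-driven A3G degradation.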
Epigenetic reg = Quantitative High-Throughput Screen for Regulators of Epigenetic Control; Potency, µM (highest dose often 53.9 µM), inactives show top-dose GFP activation, actives largely listed as activators; murine LDR cells, GFP reporter derepression, 30 h; 0.2% of 280,000 active; also: potency is read from the fitted curve at half-maximal effect; % of control where 0% means no effect; nearly all actives have a fitted effect of over 60% in size
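Readout is the number of GFP-expressing murine LDR cells, counted by cytometry following washing. Cells were treated with compound for 30 h at 37 C; the stably integrated CMV-GFP locus is normally silent.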
Vif-APOBEC3F blk = qHTS for Inhibitors of Vif-A3F Interactions: qHTS | HeLa A3F-eYFP + Vif (tagged APOBEC3F with the HIV-1 protein that degrades it), YFP fluorescence increase | Potency, µM (series often up to 46.1 µM), inactives show at the top dose activity, negative = active | AID 602313, 2012 | 0.2% of 390,000 active; also: potency is read from the fitted curve at half-maximal effect; % of control where 0% means no effect; nearly all actives have a fitted effect of over 65% in size
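HeLa cells stably expressing A3F-eYFP plus Vif, plated and incubated overnight at 37 deg C, then exposed to compounds overnight at 37 deg C. Blocked degradation read as raised yellow fluorescence (Ex 488/Em 500-530).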
The depositor's hits bear a star; [ ] = dose if it differs, or a comment. Unless noted, calls follow the shape of the dose curve; as a rule, active = well fitted curve in the direction sought with a large enough effect; inconclusive = small, poorly fitted or top-dose-only effect, or another doubt; inactive = no such curve, though single readings can be large; an effect the other way counts as inactive or inconclusive.

O=C(C1CCCN(Cc2cccnc2)C1)N1CCCCC1 (configuration not stated) was read as Apoferritin bind -7%, LDHA inh -36*, Vif-APOBEC3G blk 1%, Epigenetic reg 0% and Vif-APOBEC3F blk -9%.
For Cc1nc2c3cc(F)ccc3n(Cc3ccccc3)c2s1 the results were Apoferritin bind -7%, LDHA inh 1, Vif-APOBEC3G blk 6.3µM*, Epigenetic reg 0% and Vif-APOBEC3F blk -28%.
`CCOc1ccc2[nH]cc(S(=O)(=O)c3ccc(Cl)cc3)c(=O)c2c1` gave Apoferritin bind inconclusive, LDHA inh -44*, Vif-APOBEC3G blk -7%, Epigenetic reg -4% and Vif-APOBEC3F blk -6%.
Nc1ccc(C2CCCc3nonc32)c2nonc12 (configuration not stated) was read as Apoferritin bind 18µM*, LDHA inh 3, Vif-APOBEC3G blk -3%, Epigenetic reg 5% and Vif-APOBEC3F blk -8%.
For CC(NC(=O)C1=Cc2ccccc2OC1)c1ccccc1 (configuration not stated) the results were Apoferritin bind -1%, LDHA inh -4, Vif-APOBEC3G blk -2%, Epigenetic reg 1% and Vif-APOBEC3F blk -9%.
`CCCCCCOc1ccc(C(=O)NCCCn2ccnc2)cc1` gave Apoferritin bind 14µM*, LDHA inh 0, Vif-APOBEC3G blk -3%, Epigenetic reg 0% and Vif-APOBEC3F blk 0%.
Screening O=C1CN(C(=O)N[C@@H](Cc2ccccc2)C(=O)N[C@H](Cc2ccccc2)C(=O)O)c2ccccc2N1 returned Apoferritin bind -5%, LDHA inh -1, Vif-APOBEC3G blk 2% and Vif-APOBEC3F blk 1%.
`COc1ccc(N=Cc2c(O)c3ccccc3n2C(C)=O)cc1` gave Apoferritin bind 1%, LDHA inh 4, Vif-APOBEC3G blk 13µM*, Epigenetic reg 14% and Vif-APOBEC3F blk 13µM*.
`N#Cc1ccc(/C=C\c2nccc3c2[nH]c2ccccc23)cc1` gave Apoferritin bind 49%, LDHA inh -6, Vif-APOBEC3G blk 13µM*, Epigenetic reg inconclusive and Vif-APOBEC3F blk inconclusive.
`Cc1cc(C)c(C)c(OCC(=O)N2CCCCCC2)c1` gave Apoferritin bind 20µM*, LDHA inh -2, Vif-APOBEC3G blk -2%, Epigenetic reg 2% and Vif-APOBEC3F blk 3%.
For Cc1cccc(NC(=O)c2ccc(NCC3CCCO3)c([N+](=O)[O-])c2)c1 (configuration not stated) the results were Apoferritin bind 3%, LDHA inh -13, Vif-APOBEC3G blk -2%, Epigenetic reg inconclusive and Vif-APOBEC3F blk 0%.
For COc1ccc(C2c3ccc(O)cc3Oc3ncn4nc(-c5ccco5)nc4c32)cc1OC (configuration not stated) the results were Apoferritin bind 0%, LDHA inh -6, Vif-APOBEC3G blk -1%, Epigenetic reg 22µM* and Vif-APOBEC3F blk -26%.
For CCSC(=O)NC12CC3CC(CC(C3)C1)C2 the results were Apoferritin bind 8.9µM*, LDHA inh -6, Vif-APOBEC3G blk -2%, Epigenetic reg -1% and Vif-APOBEC3F blk -1%.
For CCN1/C(=C2\SC(=S)N(Cc3ccccc3)C2=O)Sc2ccccc21 the results were Apoferritin bind -7%, LDHA inh -1, Vif-APOBEC3G blk -14%, Epigenetic reg 13µM* and Vif-APOBEC3F blk inconclusive.
CCCCCc1c2c(cc(O)c1C(=O)O)OC(=O)c1c(cc(OC)cc1C(=O)CCCC)O2 was read as Apoferritin bind -9%, LDHA inh -5, Vif-APOBEC3G blk inconclusive, Epigenetic reg -1% and Vif-APOBEC3F blk 0%.
Screening Cc1cc(C)c2c(n1)sc1c(O)cc(=O)[nH]c12 returned Apoferritin bind -2%, LDHA inh -1, Vif-APOBEC3G blk -1%, Epigenetic reg 1% and Vif-APOBEC3F blk -3%.
For CCCCNc1c(-c2ccc(SC3CCCCC3)cc2)nc2cnccn12 the results were LDHA inh 5, Vif-APOBEC3G blk 3.2µM* and Vif-APOBEC3F blk inconclusive.
Screening O=C(CN1C(=O)NC2(CCCCC2)C1=O)Nc1cc(C(F)(F)F)ccc1N1CCCC1 returned LDHA inh 1, Vif-APOBEC3G blk 1% and Vif-APOBEC3F blk 3%.
For Cc1cc2nc(/C(C#N)=C\c3ccc(-c4ccccc4C(=O)O)o3)[nH]c2cc1C the results were Apoferritin bind -2%, LDHA inh 0, Vif-APOBEC3G blk 8% and Vif-APOBEC3F blk -319%.
Screening COc1cc2c(cc1OC)-c1nc3ccccc3c(=O)n1C(C)(C)C2 returned Apoferritin bind -5%, LDHA inh -9, Vif-APOBEC3G blk 0%, Epigenetic reg 0% and Vif-APOBEC3F blk 2%.
For CCOc1ccc(NC(=O)c2sc3nc4c(c(-c5ccc(OC)cc5)c3c2N)C(=O)CC(C)(C)C4)cc1 the results were Apoferritin bind 3%, LDHA inh -12 and Epigenetic reg 11µM*.
CCC(=O)NC(c1ccccc1OC)c1ccc2cccnc2c1O (configuration not stated) was read as Apoferritin bind -14%, LDHA inh 16, Vif-APOBEC3G blk -6%, Epigenetic reg 3.5µM* and Vif-APOBEC3F blk 0%.
Screening CCc1ccc(NC(=O)N2CC=C(c3c[nH]c4ccccc34)CC2)cc1 returned Apoferritin bind 0%, LDHA inh 6 and Epigenetic reg inconclusive.
Screening CC1CCc2c(nc3ncnn3c2N2CCN(c3ccccc3)CC2)C1 (configuration not stated) returned Apoferritin bind -15%, LDHA inh -1, Vif-APOBEC3G blk 0%, Epigenetic reg -1% and Vif-APOBEC3F blk 3%.
CCN(CC)c1ccc(/C=C(\C#N)c2nc(-c3cccs3)c(NC(C)=O)s2)cc1 was read as Apoferritin bind -8% and Epigenetic reg 1.6µM*.
Screening COc1ccc(OC)c(NC(=O)c2sc3nc(Cc4ccccc4)cc(C(F)(F)F)c3c2N)c1 returned Apoferritin bind 5%, LDHA inh -2, Vif-APOBEC3G blk 0%, Epigenetic reg -1% and Vif-APOBEC3F blk 10µM*.
Cc1cc(Nc2ccccc2F)n2nc(-c3ccccc3)nc2n1 was read as Apoferritin bind -10%, LDHA inh -4, Vif-APOBEC3G blk -1%, Epigenetic reg -3% and Vif-APOBEC3F blk 0%.
Screening COc1ccc(C(=O)Nc2ccc3oc(-c4ccncc4)nc3c2)cc1Br returned LDHA inh -33*.
For CC(C)(C)OC(=O)C[C@@H]1C/C=C\C[C@H](CC(=O)N[C@H](CO)Cc2ccccc2)C(=O)N[C@H](Cc2ccccc2)COC1=O the results were LDHA inh -7, Vif-APOBEC3G blk 0% and Vif-APOBEC3F blk 0%.
Cc1ccc(CNC(=O)Cn2cc(C(=O)c3ccc(Cl)cc3)c(=O)c3ccc(C)nc32)cc1 was read as Apoferritin bind -11%, LDHA inh -2, Vif-APOBEC3G blk -17%, Epigenetic reg 6% and Vif-APOBEC3F blk 13µM*.
`Cc1nnc(-c2cccc(C(F)(F)F)c2)nc1N1CCOCC1` gave Apoferritin bind -15%, LDHA inh 5, Vif-APOBEC3G blk -6%, Epigenetic reg -2%[10.1 µM] and Vif-APOBEC3F blk 0%.
Screening CC[C@@H](NCCCn1ccc(NC(=O)OCc2ccccc2)nc1=O)c1ccccc1 returned LDHA inh -2, Vif-APOBEC3G blk -4% and Vif-APOBEC3F blk -1%.

Source: PubChem BioAssay (National Center for Advancing Translational Sciences (NCATS))
